An excerpt weighted towards active compounds, which were near 21% of everything screened.
Shiga toxin inh: Shiga toxin inhibition; actives 9.2% (n = 290,000); inhibition, % at 38.7 µM; AID 2315; Vero cells, Shiga toxin protein synthesis inhibition reporter; in the data active = inhibition mostly above about 28%, no sharp cut-off; inactive = mostly below about 43%; also: 0% is about no effect
Cycloheximide cs: counter-screen hit for Shiga toxin inhibitors, cycloheximide | max response, % | cell reporter, cycloheximide protein synthesis inhibition counterscreen | actives 12% (n = 300,000); in the data active = max response mostly above about 13%, no sharp cut-off; inactive = mostly below about 14%; also: read at 38.3 µM for the half of the compounds with a filed dose; 0% is about no effect
Pf growth 48h: inhibits P. falciparum growth in the first generation, 48 h. AID 504832. P. falciparum luciferase growth in erythrocytes, 48 h. actives 5.9% (n = 310,000). Potency, µM (titrated, usually from 28.7 µM), without a hit: at the highest dose activity change, negative = inhibition, most hits filed as inhibitors; also: potency is read from the fitted curve at half-maximal effect; % is scaled to controls: 0 for no effect and ±100 for the full control effect
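Growth was read as firefly luciferase luminescence after a 48 h, 37 C, 5% CO2 exposure of compounds to reporter-bearing P. falciparum cultures (0.1% parasitemia, 2% hematocrit final) in Albumax-supplemented RPMI 1640.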
Pf growth 96h: P. falciparum growth inhibition at 96 hour, primary screen for plastid delayed-death inhibitors | P. falciparum luciferase reporter growth, 96 h | Potency, µM (series often up to 28.7 µM), without a hit: top-dose activity change, negative = inhibition, usual class: inhibitors | actives 6.9% (n = 320,000); also: potency is read from the fitted curve at half-maximal effect; % is scaled to controls: 0 for no effect and ±100 for the full control effect
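Compounds incubated with erythrocytes infected by luciferase-expressing P. falciparum (2% hematocrit, 0.05% parasitemia final) for 96 hours, 37 C in 5% CO2. Growth inhibition scored as decreased luciferase luminescence.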
* marks the source's active call; other numbers are inactive results; ? = inconclusive; / = no result shown. Unless noted, calls follow the shape of the dose curve; as a rule, active = well fitted inhibition curve with a large enough effect; inconclusive = small, poorly fitted or top-dose-only effect, or another doubt; inactive = no such curve, though single readings can be large or run the other way.

SMILES	Shiga toxin inh	Cycloheximide cs	Pf growth 48h	Pf growth 96h
COc1ccc(-c2cc3c(=O)n(CC(=O)NCCCN4CCC(N5CCCCC5)CC4)nc(C)n3n2)cc1	4	0	?	8.3µM*
CCc1ccc(-c2cc(C)no2)cc1S(=O)(=O)Nc1ccc(C)cn1	-6	-8	0%	13µM*
C#CCOCCOCCOCCNc1nc(N2CCN(C(=O)[C@H]([C@@H](C)CC)n3cc(CCCCN)nn3)CC2)nc(N2CCN(C(=O)[C@H](CCCCN)n3cc(CCCC)nn3)CC2)n1	/	/	?	-27%
COc1ccc(NC(=O)c2ccc(NC(=O)CN(C)CC(=O)Nc3c(C)cccc3C)cc2)cc1	2	5	?	?
Cc1ccc(-n2nc3c(=O)n(CCCC(=O)NCc4ccc(C)o4)nc(C)c3c2C)cc1	-4	12	10µM*	?
COc1ccc(S(=O)(=O)Nc2c(NC3CCCCC3)c3ccccc3oc2=O)cc1	-3	2	1%	?
CCc1ccccc1NC(=O)c1cc(=O)c2ccccc2o1	17	13	8%	-1%
COc1ccc(C(=O)OC2C[C@H]3CC[C@H](C2)N3C)cc1OC (stereo partly drawn)	/	/	-4%	7%
COc1ccc2c(=O)c(-c3nc(C)cs3)coc2c1	79*	45*	221%	-7%
CCCc1ccc2oc(C(=O)NCCc3cnn(C)c3)c(C)c2c1	104*	34*	32%	68%
C=CCN1C(=O)/C(=C/c2ccc(OC(C)=O)c(OCC)c2[N+](=O)[O-])SC1=S	103*	27*	9.3µM*	23%
COc1ccc(-c2nc(NC(C)=O)sc2-c2ccc(OC)cc2)cc1	37	0	-27%	3%
CC(c1ccccc1F)n1cc(C(=O)NCc2ccncc2)nn1 (stereo not drawn)	-11	-3	-2%	0.52µM*
COc1ccc(-c2cn3cccnc3n2)cc1F	51*	44*	131%	9%
CC(C)N(Cc1nccn1C)C(=O)c1ccc2oc(CCCc3ccccc3)nc2c1	-8	4	-25%	25%
N#C/C(=C\c1ccc(/C=C(/C#N)c2nn(CCO)c(N)c2C#N)cc1)c1nn(CCO)c(N)c1C#N	-9	-1	7%	0%
CCCCOc1ccccc1C(=O)NNC(=S)NC(=O)c1ccccc1[N+](=O)[O-]	-14	-1	-2%	?
C#CCn1c(S(=O)(=O)Cc2ccc(F)cc2)nc(-c2ccccc2)c1-c1ccccc1	-6	1	?	8.3µM*
COc1ccc(C=O)cc1Oc1nc(Cl)ncc1F	-15	-3	-5%	58%
C=C(CC)C(=O)c1ccc(OCC(=O)O)c(Cl)c1Cl	-7	-3	?	15µM*
Cc1ccc(-c2csc3nc[nH]c(=S)c23)cc1C	-8	1	?	10µM*
CN(C)c1ccc(C(CC(=O)c2ccccc2)C2CCCCC2=O)cc1 (stereo not drawn)	-4	-3	1%	10µM*
COc1ccc(/C(=C/c2ccc(OC(F)F)c(OC)c2)C(=O)O)cc1OC	-2	8	-1%	20%
Cc1c(C(=O)N2CCN(C3CCS(=O)(=O)C3)CC2)oc2c(F)cccc12 (stereo not drawn)	/	/	14%	?
COc1ccc(Cc2nc3ccc(C(=O)N4CCCC4)cc3o2)cc1OC	36*	13	?	0%
SMILES	Shiga toxin inh	Cycloheximide cs	Pf growth 48h	Pf growth 96h
CCCNC(=O)C1CCN(c2ccc(S(=O)(=O)N3CCOCC3)cc2Cl)CC1	-4	-7	13µM*	?
CC1(C)Cc2c(sc(NC(=O)C(=O)N3CCCC3)c2C#N)CO1	-11	-2	26%	36%
CCOc1ccc(-c2nc(N)ncc2Oc2ccc(OC)cc2)c(O)c1	-3	-3	12µM*	?
CCN1CCN(C(=O)c2sc3nc(C)nc(N4CCC(C)CC4)c3c2C)CC1	-7	-1	13µM*	?
COc1ccc(-c2noc(-c3ccoc3C)n2)cc1OC	-12	-3	-4%	90%
CCOC(=O)c1c(NC(=O)C(Sc2ccccc2)c2ccccc2)sc(C(N)=O)c1C (stereo not drawn)	-8	-2	?	9.3µM*
Cn1c(=O)c(=O)n(C)c2cc([N+](=O)[O-])c(N3CCOCC3)cc21	-9	-4	10%	6%
O=C1c2ccccc2C(Nc2ccc3c(c2)OCCO3)N1c1ccccn1 (stereo not drawn)	70*	41*	9.3µM*	32%
CC(=O)c1cccc(S(=O)(=O)N2CCN(CCOc3ccccc3)CC2)c1	/	/	-12%	-22%
Cc1[nH]c2ccccc2c1C(=O)CN1C(=O)NC2(CC(C)CC(C)(C)C2)C1=O (stereo not drawn)	-3	-2	?	10µM*
COc1ccc(OC)c(CN2CCN(C(=O)c3cccc(S(=O)(=O)Nc4ccc(C)cc4)c3)CC2)c1	/	/	10µM*	9.3µM*
Cc1ccc(-n2nnc3c(=O)n(CC(=O)N4CCCC4)cnc32)cc1	-5	-3	19%	50%
COc1ccc(NC2=CC(=O)CC(c3ccccc3)C2)cc1 (stereo not drawn)	-8	22*	?	19%
OC(COC(c1ccccc1)c1ccccc1)CN1CCN(c2ccccn2)CC1 (stereo not drawn)	-15	-5	?	?
CCOC(=O)c1oc2c(CN3CCN(C)CC3)c(O)ccc2c(=O)c1-c1ccccc1OC	1	-4	-3%	9.3µM*
COC(=O)c1cc(C)sc1NC(=O)CN1CCN(C(=O)C2CCCO2)CC1 (stereo not drawn)	-26	-10	23%	21%
C[C@]12CCC(=O)C=C1CC[C@@H]1[C@@H]2[C@@H](O)C[C@@]2(C)[C@H]1CC[C@]2(O)C(=O)COP(=O)(O)O	/	/	5%	7.6µM*
C=CCSc1nnc(NC(=O)CN2C(=O)NC3(CCCC3)C2=O)s1	2	10	14%	-14%
COc1ccccc1N1CCN(C(=O)c2nn(-c3ccccc3OC)c(=O)c3ccccc23)CC1	-14	-1	9.3µM*	?
COc1ccc(/C=N/n2c(C3CCCCC3)n[nH]c2=S)c(OC)c1	-8	-2	?	?
O=C(COC(=O)CSc1ccc(F)cc1)NNC(=O)c1ccc([N+](=O)[O-])cc1	/	/	3%	28%
CC(C)(C)c1ccc(C(=O)NCCC(=O)NCc2cccs2)cc1	-11	8	4%	?
O=C1CSC(c2c(F)cccc2Cl)N1c1cccc(F)c1 (stereo not drawn)	-4	-2	?	12µM*
CC1=Nc2ccc(Br)cc2C(c2ccccc2)N1CC(=O)NN (stereo not drawn)	36	-5	?	8%
CC(=O)NCCSc1ccc(S(=O)(=O)N2CCCC2)cn1	/	/	?	-29%
SMILES	Shiga toxin inh	Cycloheximide cs	Pf growth 48h	Pf growth 96h
N#Cc1ccc(C(=O)Nc2nc3ccccc3[nH]2)cc1	59*	35*	63%	156%
Cn1nc([N+](=O)[O-])nc1Oc1ccc2ccccc2c1	-2	-3	/	11%
Cc1ccc(OCc2cc(C(=O)N3CCN(CC(=O)NC(C)C)CC3)no2)cn1	-10	-2	5%	45%
CC(C)COC(=O)/C(C#N)=C/c1c[nH]c2ccccc12	43	18*	11%	18%
CCc1ccc2oc(=O)cc(CN3CCN(Cc4ccccc4)CC3)c2c1	6	-4	?	?
Cc1cc(=O)c2c(O)c3c(O)cc(=O)c4c3c3c(cc(O)c1c23)C(C)(C)C=4O	/	/	2.7µM*	1.5µM*
C=CCNC(=O)C1CCN(c2ccc(S(=O)(=O)N3CCOCC3)cc2Cl)CC1	-25	-3	9.3µM*	261%
O=C1N=C(N2CCN(c3ccccc3)CC2)S/C1=C\c1ccco1	35	22	-28%	0%
COc1ccc(Cl)cc1NC(=O)CN(C)CC(=O)NC(C)c1ccccc1 (stereo not drawn)	-10	-6	10µM*	-16%
O=C(Cc1ccccc1)Nc1nnc(-c2cccs2)s1	40	25*	28%	38%

Compound activity deposited in PubChem BioAssay by National Center for Advancing Translational Sciences (NCATS).
